# According to PubChem BioAssay (NCATS):
# A number with no mark means an inactive call. Records with an inconclusive call do not appear. Active and inactive are the calls of the source. Unless noted, calls come from the whole dose curve; as a rule, active = well fitted curve in either direction with a large enough effect (not every such curve was filed as active); inconclusive = small, poorly fitted or top-dose-only effect, or another doubt; inactive = flat fitted curve, though single readings scatter.
# Experiments:
# [1] = molecular target: Lysosomal acid glucosylceramidase (Homo sapiens) (UniProt P04062); experiment: Glucocerebrosidase-p2 (AID 348; in the data active = potency below about 10 µM; note: potency is the fitted concentration of half-maximal effect); settings: purified GBA, blue fluorogenic substrate, 40 min
# Procedure, shortened: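 Compounds titrated from 0.6 nM upwards against 0.2 nM enzyme in pH 5.9 citric acid/KH2PO4, taurocholate, tween-20; blue fluorogenic substrate 80 uM, 40 min room temperature, stopped and read Ex 365/Em 440 for AC50.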
# [2] = molecular target: Cytochrome P450 1A2 (Homo sapiens) (UniProt P05177); experiment: p450-cyp1a2 (AID 410; calls by dose curve; note: potency is the fitted concentration of half-maximal effect;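 for activity change, negative = inhibition: -100% = full effect of reference inhibitor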); settings: recombinant CYP1A2, luciferin-ME demethylation, luminescence; series mostly up to 11.4 µM
# Procedure, shortened: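 20nM CYP1A2 with 100uM Luciferin-ME (at Km) in 100mM KPO4; compound preincubated 10 min, NADPH regeneration added, 60 min at room temperature. Luciferin quantified by luminescence after detection reagent; normalized to 57 uM furafylline.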
# [3] = Stat Signaling Pathway (AID 446); settings: ME-180 SIE beta-lactamase reporter, IL-6 stimulated, 5 h; at 7.69 µM (top of the series) unless noted;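 note: ME-180 cervical cancer cells given 40 pM IL-6 alongside compound; SIE-controlled beta-lactamase reporter measured as 460/530 nm FRET emission ratio; % is set by controls: 0 for no effect and ±100 for the full control effect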
# Procedure, shortened: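 ME-180 cells carrying a SIE-driven beta-lactamase reporter are stimulated with 40 pM IL-6 for 5 h at 37C in the presence of compound. The 460/530 nm FRET substrate ratio is read after 2.5 h at RT. Data are normalised to 300 pM IL-6 and to 125 nM JAK inhibitor controls.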
# [4] = molecular target: Glucocorticoid receptor (Homo sapiens) (UniProt P04150); experiment: GR-GFP Redistribution (AID 450;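 active = compounds whose dose series gives a full or clear partial fitted curve of increased nuclear translocation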; note: potency is the fitted concentration of half-maximal effect); settings: U2OS GR-GFP nuclear translocation, laser cytometry, 2 h
# [5] = molecular target: Glucocorticoid receptor (Homo sapiens) (UniProt P04150); experiment: GR-EFC Redistribution (AID 451; calls by dose curve; note: potency is the fitted concentration of half-maximal effect); settings: CHO-K1 GR-EFC translocation, beta-gal luminescence, 2 h
# Procedure, shortened: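 CHO-K1 cells expressing nuclear EA and GR-ED fragments of b-gal; compounds titrated up to 46 uM final, 2 h at 37 C. GR nuclear translocation read as complemented b-gal luminescence after 1 h RT detection.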
# [6] = molecular target: Mitogen-activated protein kinase 10 (Mus musculus) (UniProt Q61831); experiment: JNK3 AlphaScreen Assay (AID 530); settings: JNK3 lysate, c-Jun phosphorylation; series mostly up to 11.4 µM;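 note: kinase came from lysate of stimulated human HepG2 cells; signal reports phosphorylation of biotinylated GST-cJun 1-79 at Ser73 with 10 µM ATP; % is set by controls: 0 for no effect and ±100 for the full control effect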
# Procedure, shortened: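 Pre-activated (IL-1β/TNFα) JNK3 in HepG2 lysates phosphorylates biotin-GST-cJun(1-79), 10 uM ATP; anti-phospho-cJun(Ser73) AlphaScreen read at room temperature, pH 7.6 Tris buffer. Compounds pre-incubated 15 min as titrations.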
# [7] = molecular target: 3',5'-cyclic-AMP phosphodiesterase 4B (Homo sapiens) (UniProt Q07343); experiment: qHTS Assay for Inhibitors of PDE-IV (AID 607; active = well fitted activation curve with a large enough effect in the main read-out, with a control signal flat, not every such curve was filed as active; note: % of control where 0% means no effect); settings: HEK293 ACTOne CNG channel cells, membrane potential fluorescence; series mostly up to 22.9 µM
# Procedure, shortened: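 HEK293 ACTOne cells with CNG channel (1000/well), endogenous PDE4; membrane potential dye, compounds up to 22.9 uM final. Fluorescence Ex 535/Em 590; RO 20-1724 (100 uM final) as reference.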
# [8] = molecular target: Cytochrome P450 3A4 (Homo sapiens) (UniProt P08684); experiment: qHTS Assay for Inhibitors and Substrates of Cytochrome P450 3A4 (AID 884; active = well fitted curve in the direction sought with a large enough effect; an effect the other way counts as inactive or inconclusive; note: potency is the fitted concentration of half-maximal effect; nearly all actives have a fitted effect of over 50% in size); settings: recombinant CYP3A4, Luciferin-PPXE luminescence; series mostly up to 57.1 µM
# Procedure, shortened: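 20 nM human CYP3A4 with 25 uM Luciferin-PPXE (at KM) in 200 mM KPO4, preincubated 10 min with compound; NADPH regeneration started a 60 min RT reaction. Luciferin detected by luminescence, normalized to 57 uM ketoconazole as full inhibition.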
# [9] = molecular target: Cytochrome P450 3A4 (Homo sapiens) (UniProt P08684); experiment: qHTS Assay for Activators of Cytochrome P450 3A4 (AID 885; active = well fitted curve in the direction sought with a large enough effect; an effect the other way counts as inactive or inconclusive; note: nearly all actives have a fitted effect of over 65% in size); settings: recombinant CYP3A4, Luciferin-PPXE luminescence, 60 min; series mostly up to 11.4 µM
# Procedure, shortened: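 Human CYP3A4 (20 nM) with Luciferin-PPXE at 25 uM (its KM) in 200 mM KPO4; 10 min compound preincubation, then NADPH regeneration and 60 min reaction at RT. Luciferin read by luminescence; normalized to 57 uM ketoconazole full inhibition.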
# [10] = molecular target: Cytochrome P450 2C19 (Homo sapiens) (UniProt P33261); experiment: qHTS Assay for Inhibitors and Substrates of Cytochrome P450 2C19 (AID 899; active = well fitted curve in the direction sought with a large enough effect; an effect the other way counts as inactive or inconclusive; note: potency is the fitted concentration of half-maximal effect; nearly all actives have a fitted effect of over 60% in size); settings: recombinant CYP2C19, luciferin-H EGE luminescence; series mostly up to 11.4 µM
# Procedure, shortened: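 Luminescent read-out of luciferin formed from Luciferin-H EGE (10uM, equal to KM). Enzyme 5nM in 50mM KPO4; compound added, 10 min at 37C, then NADPH regenerating system for 60 min at 37C. Full inhibition defined by 57uM ketoconazole.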
# [11] = molecular target: Cytochrome P450 2D6 (Homo sapiens) (UniProt P10635); experiment: qHTS Assay for Inhibitors and Substrates of Cytochrome P450 2D6 (AID 891; active = well fitted curve in the direction sought with a large enough effect; an effect the other way counts as inactive or inconclusive; note: potency is the fitted concentration of half-maximal effect; nearly all actives have a fitted effect of over 60% in size); settings: recombinant CYP2D6, luciferin-ME EGE luminescence; series mostly up to 11.4 µM
# Procedure, shortened: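 Human CYP2D6 (5 nM) with 30 uM Luciferin-ME EGE (at Km) in 100 mM KPO4, compound preincubated 10 min, then NADPH regeneration system for 60 min at room temperature. Luciferin read by luminescence; normalized to 1.43 uM quinidine.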
# [12] = NFAT Signaling Pathway (AID 444); settings: Jurkat NFAT-bla M1, carbachol, beta-lactamase ratio, 5 h; at 7.69 µM (top of the series) unless noted;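 note: carbachol stimulus at about its EC50 of 1 µM final; % is set by controls: 0 for no effect and ±100 for the full control effect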
# Procedure, shortened: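 Jurkat cells with NFAT-driven β-lactamase reporter and co-expressed M1 receptor, stimulated with carbachol (final 1 uM, ~EC50), compound titration, 5 h at 37 °C. CCF4 loaded 1 h at RT; 460/530 nm ratio gave %activity and AC50.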
# [13] = qHTS Assay for Identification of Small Molecule Agonists for Hypoxia Response Element Signaling Pathway (AID 914; active = well fitted activation curve with a large enough effect in the signal ratio, with a control signal flat, not every such curve was filed as active; the % refers to the signal ratio; note: potency is the fitted concentration of half-maximal effect; for activation: % of control where 0% means no effect); settings: ME-180 (cervical carcinoma) HRE-bla reporter, beta-lactamase ratio, CoCl2, 17 h; activation: hits give high values
# Procedure, shortened: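 qHTS titration; ME-180 HRE-bla cells; EC50 CoCl2 co-treatment, 17 h at 37 degrees Celsius; CCF4 dye, ex 405nm, em 460nm and 530nm; %Activity from ratio; AC50.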
# [14] = molecular target: Cytochrome P450 2C9 (Homo sapiens) (UniProt P11712); experiment: qHTS Assay for Inhibitors and Substrates of Cytochrome P450 2C9 (AID 883; active = well fitted curve in the direction sought with a large enough effect; an effect the other way counts as inactive or inconclusive; note: potency is the fitted concentration of half-maximal effect; nearly all actives have a fitted effect of over 60% in size); settings: recombinant CYP2C9, luciferin-H luminescence, 60 min; series mostly up to 11.4 µM
# Procedure, shortened: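 10nM CYP2C9 + 100uM Luciferin-H (=KM), 25mM KPO4; cpd 10 min 37C; NADPH regen, 60 min 37C; stop/detect with P450 Glo-Buffer 20 min; luminescence. Norm. to 57uM sulphaphenazole as full inhibition.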
# Sequence of Cytochrome P450 2C19 (Homo sapiens) (P33261 whole entry, looked up): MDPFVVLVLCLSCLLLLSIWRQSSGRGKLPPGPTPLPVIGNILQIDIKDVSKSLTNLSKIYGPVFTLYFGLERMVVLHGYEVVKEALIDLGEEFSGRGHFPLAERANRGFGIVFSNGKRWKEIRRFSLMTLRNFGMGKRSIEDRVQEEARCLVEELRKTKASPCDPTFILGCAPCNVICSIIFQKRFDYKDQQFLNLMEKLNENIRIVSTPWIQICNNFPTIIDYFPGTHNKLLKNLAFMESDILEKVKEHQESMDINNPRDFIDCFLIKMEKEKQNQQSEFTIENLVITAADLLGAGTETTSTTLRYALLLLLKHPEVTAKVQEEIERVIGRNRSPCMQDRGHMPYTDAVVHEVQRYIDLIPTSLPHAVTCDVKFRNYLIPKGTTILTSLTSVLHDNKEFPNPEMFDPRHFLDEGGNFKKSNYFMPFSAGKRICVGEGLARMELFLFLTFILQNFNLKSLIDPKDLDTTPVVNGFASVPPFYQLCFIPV
# Sequence of 3',5'-cyclic-AMP phosphodiesterase 4B (Homo sapiens) (Q07343 whole entry, looked up): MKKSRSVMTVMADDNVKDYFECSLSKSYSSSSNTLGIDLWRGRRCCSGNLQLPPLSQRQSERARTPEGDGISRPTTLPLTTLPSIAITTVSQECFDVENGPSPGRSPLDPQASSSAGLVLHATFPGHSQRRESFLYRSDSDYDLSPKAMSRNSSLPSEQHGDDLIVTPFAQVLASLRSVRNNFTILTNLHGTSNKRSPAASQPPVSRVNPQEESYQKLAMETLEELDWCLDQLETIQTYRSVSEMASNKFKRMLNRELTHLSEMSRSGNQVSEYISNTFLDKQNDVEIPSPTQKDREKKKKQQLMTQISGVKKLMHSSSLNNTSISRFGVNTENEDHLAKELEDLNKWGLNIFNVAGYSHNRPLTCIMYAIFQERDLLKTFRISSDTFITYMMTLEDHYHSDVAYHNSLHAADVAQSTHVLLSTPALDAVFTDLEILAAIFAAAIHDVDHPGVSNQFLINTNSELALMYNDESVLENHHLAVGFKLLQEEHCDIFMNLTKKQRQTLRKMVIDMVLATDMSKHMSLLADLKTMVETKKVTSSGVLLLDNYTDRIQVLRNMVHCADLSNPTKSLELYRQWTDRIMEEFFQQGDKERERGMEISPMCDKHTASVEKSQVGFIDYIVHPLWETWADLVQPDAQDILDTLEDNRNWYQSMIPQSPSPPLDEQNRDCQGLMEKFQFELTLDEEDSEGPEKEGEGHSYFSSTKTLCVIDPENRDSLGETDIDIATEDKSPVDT
# Sequence of Glucocorticoid receptor (Homo sapiens) (P04150 whole entry, looked up, the tested form may be a part): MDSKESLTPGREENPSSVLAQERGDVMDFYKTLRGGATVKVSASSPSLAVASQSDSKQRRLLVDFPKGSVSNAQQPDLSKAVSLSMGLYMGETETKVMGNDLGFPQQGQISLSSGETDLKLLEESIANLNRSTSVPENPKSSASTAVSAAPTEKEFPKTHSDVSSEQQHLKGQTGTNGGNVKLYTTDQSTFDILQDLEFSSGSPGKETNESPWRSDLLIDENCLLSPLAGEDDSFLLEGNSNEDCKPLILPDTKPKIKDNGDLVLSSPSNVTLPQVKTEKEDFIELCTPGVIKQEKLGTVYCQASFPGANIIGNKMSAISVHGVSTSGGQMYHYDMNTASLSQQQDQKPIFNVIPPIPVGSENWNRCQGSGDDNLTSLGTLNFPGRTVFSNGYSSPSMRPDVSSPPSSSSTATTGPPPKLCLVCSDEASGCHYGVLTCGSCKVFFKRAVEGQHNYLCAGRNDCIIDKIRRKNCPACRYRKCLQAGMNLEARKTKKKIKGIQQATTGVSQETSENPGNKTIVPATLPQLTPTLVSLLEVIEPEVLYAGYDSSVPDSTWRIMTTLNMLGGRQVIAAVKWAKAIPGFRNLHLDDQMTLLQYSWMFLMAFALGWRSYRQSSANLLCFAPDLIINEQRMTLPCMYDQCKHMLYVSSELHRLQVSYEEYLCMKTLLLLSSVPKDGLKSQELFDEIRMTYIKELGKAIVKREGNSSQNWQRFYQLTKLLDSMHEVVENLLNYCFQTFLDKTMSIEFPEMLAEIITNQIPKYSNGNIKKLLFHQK
# Sequence of Lysosomal acid glucosylceramidase (Homo sapiens) (P04062 whole entry, looked up): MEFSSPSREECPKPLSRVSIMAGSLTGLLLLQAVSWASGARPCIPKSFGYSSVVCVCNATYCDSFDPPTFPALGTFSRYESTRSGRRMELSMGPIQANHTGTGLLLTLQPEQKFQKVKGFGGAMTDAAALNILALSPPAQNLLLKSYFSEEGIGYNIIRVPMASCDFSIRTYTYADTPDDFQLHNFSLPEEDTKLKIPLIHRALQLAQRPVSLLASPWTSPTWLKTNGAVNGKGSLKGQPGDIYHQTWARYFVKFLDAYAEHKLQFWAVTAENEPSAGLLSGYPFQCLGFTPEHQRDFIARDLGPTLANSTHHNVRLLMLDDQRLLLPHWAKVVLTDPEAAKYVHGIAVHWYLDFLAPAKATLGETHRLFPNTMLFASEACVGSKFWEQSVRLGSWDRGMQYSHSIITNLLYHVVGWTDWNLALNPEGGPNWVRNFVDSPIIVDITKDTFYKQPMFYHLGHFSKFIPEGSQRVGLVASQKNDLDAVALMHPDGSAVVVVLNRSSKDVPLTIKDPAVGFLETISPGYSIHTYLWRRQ
# Sequence of Cytochrome P450 3A4 (Homo sapiens) (P08684 whole entry, looked up): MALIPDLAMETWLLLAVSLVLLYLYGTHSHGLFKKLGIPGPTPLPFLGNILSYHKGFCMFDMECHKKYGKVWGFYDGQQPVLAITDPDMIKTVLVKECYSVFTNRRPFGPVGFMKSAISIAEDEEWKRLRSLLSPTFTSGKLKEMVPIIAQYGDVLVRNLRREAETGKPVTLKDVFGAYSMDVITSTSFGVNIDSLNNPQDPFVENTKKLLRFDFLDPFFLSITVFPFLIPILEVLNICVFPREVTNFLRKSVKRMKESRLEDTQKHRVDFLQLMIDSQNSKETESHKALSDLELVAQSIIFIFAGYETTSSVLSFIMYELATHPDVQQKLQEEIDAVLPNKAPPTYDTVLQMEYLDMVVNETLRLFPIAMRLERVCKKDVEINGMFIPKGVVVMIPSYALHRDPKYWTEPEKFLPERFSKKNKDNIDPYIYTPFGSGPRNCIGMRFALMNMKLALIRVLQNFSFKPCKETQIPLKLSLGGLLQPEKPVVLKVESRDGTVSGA
# Sequence of Cytochrome P450 2C9 (Homo sapiens) (P11712 whole entry, looked up): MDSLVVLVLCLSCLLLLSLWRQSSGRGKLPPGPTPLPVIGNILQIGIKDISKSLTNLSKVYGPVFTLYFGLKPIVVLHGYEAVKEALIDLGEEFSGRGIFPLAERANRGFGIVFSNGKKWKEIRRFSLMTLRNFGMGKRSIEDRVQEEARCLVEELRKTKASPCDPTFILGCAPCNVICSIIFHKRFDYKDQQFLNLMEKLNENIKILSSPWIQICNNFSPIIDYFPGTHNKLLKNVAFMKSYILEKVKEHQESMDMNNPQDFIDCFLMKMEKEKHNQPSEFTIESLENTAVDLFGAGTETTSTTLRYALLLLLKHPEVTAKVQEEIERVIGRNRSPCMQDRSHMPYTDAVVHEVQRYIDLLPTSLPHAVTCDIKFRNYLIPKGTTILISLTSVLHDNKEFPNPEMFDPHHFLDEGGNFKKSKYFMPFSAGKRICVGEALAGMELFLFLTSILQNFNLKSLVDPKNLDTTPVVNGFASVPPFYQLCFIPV
# Sequence of Cytochrome P450 1A2 (Homo sapiens) (P05177 whole entry, looked up): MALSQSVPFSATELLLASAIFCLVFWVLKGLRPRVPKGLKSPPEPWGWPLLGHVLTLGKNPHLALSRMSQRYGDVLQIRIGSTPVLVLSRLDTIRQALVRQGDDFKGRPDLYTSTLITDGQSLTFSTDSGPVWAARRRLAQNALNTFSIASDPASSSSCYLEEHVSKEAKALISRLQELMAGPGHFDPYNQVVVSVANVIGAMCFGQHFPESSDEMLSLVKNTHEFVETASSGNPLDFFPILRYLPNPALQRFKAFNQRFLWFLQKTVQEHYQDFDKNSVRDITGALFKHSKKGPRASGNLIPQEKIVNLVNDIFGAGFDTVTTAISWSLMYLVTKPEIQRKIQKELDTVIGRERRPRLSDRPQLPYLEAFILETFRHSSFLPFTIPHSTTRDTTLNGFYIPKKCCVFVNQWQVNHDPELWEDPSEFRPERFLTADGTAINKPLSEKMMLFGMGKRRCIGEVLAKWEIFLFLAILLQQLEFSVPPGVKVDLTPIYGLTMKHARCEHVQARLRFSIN
# Sequence of Cytochrome P450 2D6 (Homo sapiens) (P10635 whole entry, looked up): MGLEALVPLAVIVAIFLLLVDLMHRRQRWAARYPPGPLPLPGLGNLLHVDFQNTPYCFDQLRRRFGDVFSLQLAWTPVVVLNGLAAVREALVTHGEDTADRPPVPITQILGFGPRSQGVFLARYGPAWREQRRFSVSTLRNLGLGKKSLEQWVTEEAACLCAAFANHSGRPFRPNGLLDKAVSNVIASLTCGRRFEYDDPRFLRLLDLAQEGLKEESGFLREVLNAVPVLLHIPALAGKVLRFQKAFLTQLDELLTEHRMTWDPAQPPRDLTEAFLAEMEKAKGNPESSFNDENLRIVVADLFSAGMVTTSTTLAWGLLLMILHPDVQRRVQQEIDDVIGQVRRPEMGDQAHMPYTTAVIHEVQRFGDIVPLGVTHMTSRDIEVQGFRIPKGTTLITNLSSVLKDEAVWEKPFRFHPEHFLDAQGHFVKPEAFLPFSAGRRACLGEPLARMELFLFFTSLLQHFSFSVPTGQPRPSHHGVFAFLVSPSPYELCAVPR
Compound,Potency [1] [µM],Potency [2],"activity, negative = inhibition [3] [%]",Potency [4] [µM],Potency [5] [µM],Potency [6],Potency [7],Potency [8],Potency [9],Potency [10],Potency [11],"activity change, negative = inhibition [12] [%]","activity change, negative = inhibition [2]",activation [13] [%],Potency [14],Potency [13]
C[N+](C)([O-])CCC=C1c2ccccc2CCc2ccccc21,> 11.4,0.794 µM (active),10.1,> 46,> 9.22,inactive,inactive,1.26 µM (active),inactive,0.398 µM (active),,,,,,
CSc1ccc2c(c1)N(CCCN(C)C)c1ccccc1S2,> 11.4,1.26 µM (active),2.23,> 46,> 9.22,inactive,inactive,,,,0.501 µM (active),,,,,
O=C(c1ccncc1)N1CCC2(CCCN(c3cccc(-c4ccccc4)c3)C2)CC1,> 11.4,12.6 µM (active),-7.37,,> 46,inactive,,,,,,-6.09,,,,
O=C(O)CCc1c2ccc(=O)c(O)c-2oc2c(O)c(O)ccc12,> 11.4,,,> 46,> 9.22,inactive,inactive,,,,,17.3,-4% [at 2.29 µM],,,
O=C(O)CC[C@@]1(c2ccccc2)NC(=O)NC1=O,> 11.4,inactive,2.02,,> 9.22,inactive,inactive,,,,,8.48,,-0.349,,
Oc1c(C(O)(c2ccccc2)c2ccc3ccccc3c2O)ccc2ccccc12,> 11.4,1 µM (active),-10.4,> 46,> 9.22,,inactive,,,0.794 µM (active),,,,,0.794 µM (active),
CN(C)CCCN1c2ccccc2Sc2ccc3ccccc3c21,> 11.4,,3.27,> 46,> 9.22,inactive,inactive,,,,1.26 µM (active),,-2.2% [at 2.29 µM],,,
Cc1ccc2ccccc2c1CSc1nc(N)nc2c1ncn2CC(C)C,> 11.4,,-19.8,> 46,,inactive,inactive,,,3.98 µM (active),3.98 µM (active),,-20.8% [at 2.29 µM],,,
Cc1ccc(-c2nc(-c3nccc4ccccc34)oc2-c2ccccc2)cc1,> 11.4,2.51 µM (active),24.1,> 46,> 9.22,inactive,inactive,,inactive,,,,,,,
COCCn1c(=O)c(-c2cccc(C#N)c2)nc2cnc(N3CCNCC3)nc21,> 11.4,10 µM (active),,> 9.22,> 46,inactive,inactive,,inactive,,,,,,3.98 µM (active),3.16 µM (active)
ClC(=Nc1cccc2ccccc12)N(c1ccccc1)c1ccccc1,> 11.4,1 µM (active),,> 46,> 9.22,inactive,inactive,,inactive,2.51 µM (active),,-2.09,,,3.16 µM (active),
CCN(CC)CCN1c2ccccc2Sc2ccc3ccccc3c21,> 11.4,3.98 µM (active),4.26,> 46,> 9.22,inactive,inactive,,,,0.631 µM (active),,,,,
CN1CCN(c2ncc3nc(-c4ccccc4)c(=O)n(Cc4ccc(F)cc4)c3n2)CC1,> 11.4,inactive,,> 9.22,> 46,inactive,inactive,,,,,,,,,3.16 µM (active)
O=C(O)C[C@H](Cc1ccccc1)C(=O)O,> 11.4,inactive,-5.23,> 46,,inactive,inactive,,,,,2.62,,,,
